In PubChem BioAssay AID743320 (Broad Institute, 2014):
Potency and affinity values are given separately. Activity calls are given as the source filed them.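 The calls were made as follows: active = signal drop whose fitted half-maximal potency is at most twice the top valid dose tested; inconclusive = flat curve inhibiting 30 to 70 percent, or a poor fit; inactive = the rest.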

molecular target: Endoplasmic reticulum aminopeptidase 2 (Homo sapiens) (UniProt Q6P179); assay: inhibition of ERAP2 arginine-AMC cleavage – biochemical, fluorescence plate reader, cherry-picked, set 2, selectivity assay for selective ERAP1 modulator project, dose response (AID 743320); conditions: recombinant ERAP2, Arg-AMC fluorescence, 1 h; series mostly up to 11 µM
Sequence (Q6P179 whole entry, looked up): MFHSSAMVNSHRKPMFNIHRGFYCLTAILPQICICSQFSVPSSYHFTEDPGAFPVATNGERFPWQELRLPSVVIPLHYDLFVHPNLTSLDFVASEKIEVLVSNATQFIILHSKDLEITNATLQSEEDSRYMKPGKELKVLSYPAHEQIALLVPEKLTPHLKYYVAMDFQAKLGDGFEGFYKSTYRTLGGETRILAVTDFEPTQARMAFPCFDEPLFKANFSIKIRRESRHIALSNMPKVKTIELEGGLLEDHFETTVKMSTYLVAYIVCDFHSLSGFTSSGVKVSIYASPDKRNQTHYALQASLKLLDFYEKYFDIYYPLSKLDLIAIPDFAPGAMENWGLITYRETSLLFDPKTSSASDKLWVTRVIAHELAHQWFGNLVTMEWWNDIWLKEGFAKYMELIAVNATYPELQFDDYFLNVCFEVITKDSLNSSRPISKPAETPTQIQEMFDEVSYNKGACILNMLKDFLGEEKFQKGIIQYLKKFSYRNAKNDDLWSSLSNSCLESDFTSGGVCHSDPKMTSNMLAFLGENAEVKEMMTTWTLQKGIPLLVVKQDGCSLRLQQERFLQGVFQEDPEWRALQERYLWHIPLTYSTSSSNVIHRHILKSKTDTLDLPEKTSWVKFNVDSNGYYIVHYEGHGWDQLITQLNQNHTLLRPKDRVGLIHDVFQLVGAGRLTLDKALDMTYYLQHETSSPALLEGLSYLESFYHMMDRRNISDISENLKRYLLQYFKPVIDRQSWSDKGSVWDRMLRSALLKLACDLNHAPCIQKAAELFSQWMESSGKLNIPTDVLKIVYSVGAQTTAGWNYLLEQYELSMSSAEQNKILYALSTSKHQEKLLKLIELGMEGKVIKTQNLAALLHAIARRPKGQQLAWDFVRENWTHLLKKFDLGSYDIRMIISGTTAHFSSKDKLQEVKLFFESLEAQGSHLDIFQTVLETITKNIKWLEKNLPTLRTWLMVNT

SMILES	outcome
Cc1cc(=O)oc2cc(OCC(=O)N3CCN(C(C)c4ccccc4)CC3)c(Cl)cc12 (stereo not drawn)	inactive
CCN(CCCl)c1cc(CN(C)C)cc(NC(=O)c2ccc(C(=O)Nc3cc(CN(C)C)cc(N(CC)CCCl)c3)cc2)c1	inactive
N#Cc1c(N2CCNCC2)nc(-c2ccco2)c2c1CCCC2	inactive
